Screens (PubChem)
AmpC inh no detg = qHTS Inhibitors of AmpC Beta-Lactamase (assay without detergent). P00811. AmpC nitrocefin hydrolysis, absorbance 480 nm, 0.0001% Triton. Potency, µM (series often up to 57.1 µM), hits mostly inhibitors. 330,000 tested, 0.52% active. AID 485341, 2010; note: nearly all actives have a fitted effect of over 20% in size
Target sequence (P00811 whole entry, looked up): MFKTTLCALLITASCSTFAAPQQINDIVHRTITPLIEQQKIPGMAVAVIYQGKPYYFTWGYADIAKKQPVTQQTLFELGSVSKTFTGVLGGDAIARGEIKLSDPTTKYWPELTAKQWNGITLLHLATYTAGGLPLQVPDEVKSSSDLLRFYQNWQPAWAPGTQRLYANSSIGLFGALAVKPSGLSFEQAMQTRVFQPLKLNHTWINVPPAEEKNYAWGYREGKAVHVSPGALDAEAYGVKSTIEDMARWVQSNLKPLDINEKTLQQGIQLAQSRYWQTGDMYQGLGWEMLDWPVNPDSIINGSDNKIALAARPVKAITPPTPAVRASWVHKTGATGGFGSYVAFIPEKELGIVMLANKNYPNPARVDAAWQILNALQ
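AmpC (5.3 nM in the dispensed reagent) in 20 mM phosphate pH 7.0 with 0.01% (detergent screen) or 0.0001% Triton X-100 was preincubated with compounds for 15 min at room temperature. Nitrocefin was then added from an 800 uM solution, and hydrolysis was followed at 480 nm.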
AmpC detergent = qHTS Inhibitors of AmpC Beta-Lactamase (assay with detergent) | P00811 | 370,000 tested, 0.041% active | AmpC hydrolysis of nitrocefin, absorbance 480 nm, 0.01% Triton | Potency, µM (doses to about 114 µM), actives largely listed as inhibitors; note: nearly all actives have a fitted effect of over 25% in size
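20 mM phosphate pH 7.0 + 0.01% (detergent screen) or 0.0001% Triton X-100; 5.3 nM AmpC reagent; cpd preinc 15 min RT; nitrocefin (800 uM stock) to start; A480 q20 s × 4 min; Activity was normalised to no-enzyme and no-compound control wells.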
A number is an active result; . = inactive; ? = inconclusive; / = no result given; [ ] = remark or other dose. Only a selection was taken, and hits are over-represented in it overall. Calls come from the whole dose curve; as a rule, active = well fitted curve in the direction sought with a large enough effect; inconclusive = small, poorly fitted or top-dose-only effect, or another doubt; inactive = no such curve, though single readings can be large; an effect the other way counts as inactive or inconclusive.

SMILES	AmpC inh no detg	AmpC detergent
CC(N=Cc1cc([N+](=O)[O-])ccc1O)c1ccccc1 (stereo not given)	.	.
Cc1c(Cl)cccc1NC(=O)CN1C(=O)COc2ccc(S(=O)(=O)N3CCCCCC3)cc21	/	.
COC(=O)CSc1nnc([C@H](Cc2ccccc2)NC(=O)OC(C)(C)C)o1	.	.
Cc1cccc(CS(=O)(=O)c2nnc([C@H](Cc3ccccc3)NC(=O)OC(C)(C)C)o2)c1	.	40µM
CCOC(=O)CNC(=O)c1ccc2[nH]c3c(c2c1)CCCC3	.	.
Cc1ccc(NC(=O)CN2C(=O)S/C(=C/c3ccc(O)c([N+](=O)[O-])c3)C2=O)cc1C	.	50µM
Cc1ccc(S(=O)(=O)N2CCC(C(=O)N[C@@H](C)C(=O)Nc3ccc4c(c3)OCO4)CC2)cc1	.	35µM
CCN(CC)C(=O)C1=C(C)Nc2nc3ccccc3n2C1c1ccc(Cl)cc1 (stereo not given)	/	.
O=C(NCC1CCCO1)c1cc2ccccc2cc1O (stereo not given)	.	.
Cc1nc2cc(-c3cccc(F)c3)nn2c(C)c1CCC(=O)Nc1ccccc1C(N)=O	/	.
Cc1ccccc1/C=C1\SC(=S)N(/N=C/c2cc([N+](=O)[O-])ccc2O)C1=O	28.2µM	.
Cc1nc(N2CCN(C(=O)c3ccco3)CC2)c2c3c(sc2n1)CCCC3	.	.
Cc1nnc(Sc2cc(NCCCO)c([N+](=O)[O-])c3nonc23)s1	28.2µM	?
O=c1nc(Nc2cccc(Cl)c2)oc2cc(Cl)oc(=O)c12	10µM	.
CCOC(=O)C1(C(=O)OCC)CC1c1ccccc1 (stereo not given)	4.5µM	.
CCOC(=O)C1(C(=O)O)NC(=O)CC1c1ccccc1 (stereo not given)	.	?
CC1=C(c2ccc(Cl)cc2)S(=O)(=O)NC1=NCCCN1CCN(c2cc(C)ccc2C)CC1	/	.
Cc1ccc(NC(=O)OCc2ccccc2S(C)=O)cc1 (stereo not given)	.	?
O=S(=O)(c1ccc(F)cc1)N(Cc1nc(-c2ccc(Cl)cc2)no1)C1CCCCC1	/	.
Cc1cccc(NC(=O)CN2C(=O)S/C(=C\c3ccc(O)c([N+](=O)[O-])c3)C2=O)c1	.	.
Cc1ccc(S(=O)(=O)N2CCC(C(=O)N[C@@H](C)C(=O)Nc3ccc(F)cc3)CC2)cc1	.	.
Cc1cc(C)c(NC(=O)Cn2c(=O)n(CCCCC(=O)NCc3ccccc3Cl)c(=O)c3ccccc32)c(C)c1	/	.
Cc1cccc(C(=O)NC2(C(F)(F)F)N=C(c3ccccc3)N(Cc3ccccc3)C2=O)c1 (stereo not given)	/	.
CCCC(=O)Oc1c(Sc2ccc(Cl)cc2)c(C)nn1-c1ccccc1	/	.
CCc1nnc(NC(=O)CSc2ncnc3c2oc2ccccc23)s1	.	.
SMILES	AmpC inh no detg	AmpC detergent
CCOC(=O)C(C)Sc1ncc(OC)c(=O)[nH]1 (stereo not given)	0.159µM	.
FC(F)Sc1ccc(NC(=S)NCc2ccccc2)cc1	.	.
COc1ccc(C(=O)OCC(=O)Nc2nc3c(F)c(F)c(F)cc3s2)cc1OC	.	.
Cc1ccc2onc(CNC(=O)N3CCN(c4cccc(C)c4C)CC3)c2c1	/	.
CCOc1ccccc1-n1nnc(-c2nc(-c3ccccc3C)no2)c1C	/	.
Cc1ccc(C2=NN(S(=O)(=O)c3ccccc3)C(c3ccco3)C2)cc1 (stereo not given)	.	.
COc1ccc(CNC(=O)c2cc(-c3cccs3)nc3ccccc23)c(OC)c1	/	.
Cc1ccc(NC(=O)Cn2ccn(-c3ccccc3)c(=O)c2=O)cc1	/	.
Cc1[nH]c2ccccc2c1/C=N/NC(=O)c1cccc(S(=O)(=O)Nc2cccc(C(F)(F)F)c2)c1	4.47µM	.
Cc1[nH]c2ccccc2c1/C=N/NC(=O)C1CC1(c1ccccc1)c1ccccc1 (stereo not given)	11µM	.
CCOc1ccccc1NC(=O)Cn1cc(C(=O)c2ccc(Cl)cc2)c(=O)c2ccc(C)nc21	/	.
Cc1ccc(NC(=O)c2cc(-c3ccc(C)c(C)c3O)n[nH]2)cc1C	.	.
CCOc1ccc(NC(=O)Cn2c(=O)n(Cc3ccccc3)c(=O)c3sc4ccccc4c32)cc1	/	.
CC(C)c1ccc(Nc2c(-c3ccccn3)nc3ccccn23)cc1	/	.
O=C(O)Cc1sc(Nc2cccc3ccccc23)nc1-c1ccccc1	.	.
Cc1cc(C)c2nc(SCC(=O)N3CC(=O)Nc4ccccc43)c(C#N)cc2c1	3.55µM	.
CCCC[C@]12Cc3ccccc3C(O1)c1c(cc(-c3ccccc3)oc1=O)O2	.[11.4 µM]	.[22.9 µM]
CC(C)=CCc1c(O)cc2c(c1O)C(=O)CC(c1ccc(O)cc1)O2 (stereo not given)	?	.
O=C(CSc1ncnc2c1oc1ccccc12)Nc1nc2ccccc2s1	0.79µM	?
C#CCn1c(S(=O)(=O)Cc2ccc(C)cc2)nc(-c2ccccc2)c1-c1ccccc1	.	.
O=C1/C(=C\c2ccc(O)c(O)c2)SC(=S)N1Cc1ccccc1	11.2µM	.
O=C1/C(=C\c2cccc(O)c2O)SC(=S)N1Cc1ccccc1	.	.
Cc1ccccc1Cn1cc(S(=O)(=O)CC(=O)N2CCCCC2)c2ccccc21	.	.
N#CC1=C(N)SC(N)=C(C#N)C1c1cccc(Oc2ccccc2)c1	25.1µM	.
COc1ccc(C)cc1-n1nnc(C(=O)Nc2cccc(SC)c2)c1C	/	.
SMILES	AmpC inh no detg	AmpC detergent
NC(=O)CN1CCN(C(=O)Nc2ccccc2)CC1	22µM	.
COc1ccc(S(=O)(=O)CC(=O)c2cc3cccc(C)c3oc2=O)cc1	.	.
Cc1cc(-n2c(C)nc3ccccc3c2=O)ccc1NC(=O)c1ccc(C)c([N+](=O)[O-])c1	/	.
Cc1ccc(SCC(=O)c2c(C)nc3cc(C)ccn23)cc1	.	.
Cc1ccc2c(c1)-c1onc(C(=O)N3CCN(c4ccc(Cl)cc4)CC3)c1CO2	/	.
COc1ccc2c(CC(=O)OCC(=O)Nc3ccc(S(N)(=O)=O)cc3)coc2c1	10µM	.
Cc1ccc(C(=O)NC(NC(=S)Nc2ccc(S(N)(=O)=O)cc2)C(Cl)(Cl)Cl)cc1 (stereo not given)	.	?
Cc1nc2cccnc2n1C1CCN(S(=O)(=O)c2ccc(C(C)C)cc2)CC1	/	.
COc1cc(/C=C2/SC(=S)N(Cc3ccccc3)C2=O)ccc1O	.	.
COc1ccc(NC(=O)CNS(=O)(=O)c2ccccc2)cc1Cl	0.63µM	.
COc1cccc(NC(=O)Cn2cc(C(=O)C3CC3)c3ccccc32)c1	28µM	?
COc1cc(Cl)c(C)cc1NC(=O)c1cnc2c(-c3cccc(C)c3)c(C)nn2c1C	/	.
COc1ccc(S(=O)(=O)c2c(O)c3ccc(C(=O)NCc4ccccc4)cc3[nH]c2=O)cc1	/	.
O=C(c1ccc(S(=O)(=O)N2CCCC2)cc1)N1CCCCC1	.	.
CCc1cccc(NC(=O)CSC2=Nc3ccccc3N=C(c3ccc(F)cc3)C2)c1	/	.
CC(C)=CCc1c(O)c(CC=C(C)C)c2c(c1O)C(=O)CC(c1ccc(O)cc1)O2 (stereo not given)	14µM	.
NC(=O)c1nsc(C(=O)N(c2cccc(F)c2)C(C(=O)NCc2ccccc2)c2ccc(O)cc2)c1N (stereo not given)	7.9µM	.
